Screening data deposited in PubChem BioAssay by several laboratories.
PfHsp90 yeast 2 = reduces growth (ATP signal) of yeast expressing P. falciparum Hsp90; S. cerevisiae expressing PfHsp90, BacTiter-Glo ATP, 48 h; yeast lacking PDR1 and PDR3 efflux regulators; inhibition, % at 9.4 µM; 310,000 tested, 0.32% active; AID 504621;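 active = every replicate shows inhibition above about 80%, whatever the replicate mean, limit read from the data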;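 note: 0% = DMSO neutral controls and 100% = 20 µM radicicol positive controls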
NLRP3 yeast inh = inhibitors of NALP3 inflammasome in yeast; inhibition, % at 10 µM; 330,000 tested, 0.39% active; Yeast reconstituted NLRP3/ASC/caspase-1, beta-gal luminescence, 24 h; AID 2825;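 active = inhibition of 50% or more; inactive = inhibition below 50%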;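 note: plate controls were induced DMSO wells for no effect and uninduced yeast grown without galactose for full effect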
tim10-1 inh = growth inhibitors of tim10-1 mutant yeast; AID 463190; 330,000 tested, 2.2% active; S. cerevisiae tim10-1 ts strain growth, BacTiter-Glo, 24 h; inhibition, % at 20 µM;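 active = inhibition of at least 40%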;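 note: mutant grown at 25 °C; 0% = DMSO wells with yeast and 100% = wells holding no yeast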
tim23-1 inh = growth inhibitors of tim23-1 mutant yeast; S. cerevisiae tim23-1 growth, BacTiter-Glo luminescence, 24 h; inhibition, % at 20 µM; 330,000 tested, 1.3% active;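 active = growth inhibition of the mutant yeast at or above 50%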;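 note: temperature-sensitive mutant grown at 25 °C; plate controls were DMSO-treated mutant yeast for no effect and medium wells lacking yeast for full effect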
SKKanGAS inh = inhibitors of SKKanGAS S. pyogenes growth in kanamycin (SK-promoter or general growth effect); 300,000 tested, 1.3% active; BacTiter-Glo, 6 h; inhibition, % at 7.5 µM;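 active = mean replicate score, as percent of positive control median, at least 50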;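 note: strain carries kanamycin resistance gene driven by streptokinase promoter and grows in 40 µg/ml kanamycin; loss of luminescence reflects streptokinase promoter inhibition or plain growth inhibition; 0% = median of DMSO wells and 100% = positive control at its reference dose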
TIM10 inh = inhibits growth of TIM10 yeast strain | 330,000 tested, 1.4% active | S. cerevisiae TIM10 strain growth, BacTiter-Glo luminescence, 24 h | inhibition, % at 10 µM | AID 463195;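 active = inhibition of 40% or more at the single tested concentration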;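 note: wild-type TIM10 isogenic control strain grown at permissive 25 °C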
tim10 confirm = TIM10 yeast growth inhibition, confirmed; S. cerevisiae tim10 strain growth, BacTiter-Glo luminescence, 24 h; shares compounds with TIM10 inh; 4,600 tested, 63% active; inhibition, % at 10 µM;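 active = inhibition of yeast growth at or above a set limit in either of two replicates at 10 µM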;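 note: this counterscreen used the strain with wild-type TIM10; 0% = yeast with DMSO and 100% = medium wells lacking yeast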
An asterisk follows results filed as active; ! = not active in a repeat. Sampled rows, rich in hits. Any-hit rate of the full collection: about 4.5%.

Results for CCOC(=O)Nc1cccc(OCC(=O)Nc2ccc3c(c2)CCC3)c1 ?
NLRP3 yeast inh: 31.7; tim10-1 inh: -24.5; tim23-1 inh: 29.3; TIM10 inh: 49.2*; tim10 confirm: 2.7

How did Cc1cc(C(=O)NCc2ccco2)sc1C do in these assays?
PfHsp90 yeast 2: -16.8; NLRP3 yeast inh: 10.5; tim10-1 inh: -4.8; tim23-1 inh: 2.9; TIM10 inh: -10.9

Results for COc1ccc(-c2cc(=Nc3ccc(C)cc3)c3ccccc3o2)cc1 ?
PfHsp90 yeast 2: -6.4; NLRP3 yeast inh: 25.2; tim10-1 inh: 37.2; tim23-1 inh: 48.2; SKKanGAS inh: 17.4; TIM10 inh: 55.0*; tim10 confirm: 47.1*

Results for O=C(COC(=O)C1=COCCO1)Nc1ccc([N+](=O)[O-])cc1C(F)(F)F ?
NLRP3 yeast inh: 20.6; tim10-1 inh: -9.9; tim23-1 inh: 0.1; TIM10 inh: 2.4

Results for CCOC(=O)c1ccc(NC(=O)CCS(=O)(=O)c2ccc(Br)s2)cc1 ?
NLRP3 yeast inh: 2.0; tim10-1 inh: 38.9; tim23-1 inh: 26.3; SKKanGAS inh: 2.2; TIM10 inh: 43.6*; tim10 confirm: 18.2

What do the screens show for `Cc1nn2c(N3CCOCC3)c3c(nc2c1-c1ccccc1)CCCC3`?
PfHsp90 yeast 2: -6.0; NLRP3 yeast inh: -4.2; tim10-1 inh: 25.9; tim23-1 inh: 36.3; SKKanGAS inh: -0.3; TIM10 inh: 21.7

What do the screens show for `COc1ccc([C@H]2CC(=O)C=C(/C=C/Cc3ccccc3)C2)cc1`?
PfHsp90 yeast 2: -17.5; NLRP3 yeast inh: 22.6; tim10-1 inh: 37.8; tim23-1 inh: 48.4; TIM10 inh: 47.5*; tim10 confirm: 47.5*

What do the screens show for `Cc1ccc(C(=O)CSc2ccc(-c3cccnc3)nn2)cc1`?
PfHsp90 yeast 2: -4.6; NLRP3 yeast inh: 15.6; tim10-1 inh: -56.8; tim23-1 inh: -20.1; SKKanGAS inh: 2.6; TIM10 inh: -40.2

Results for COc1ccc(OC)c(Nc2nc(NCCC(C)C)nc(N)c2[N+](=O)[O-])c1 ?
PfHsp90 yeast 2: -13.9; NLRP3 yeast inh: 20.6; tim10-1 inh: 23.5; tim23-1 inh: 26.6; SKKanGAS inh: 24.6; TIM10 inh: 32.1

What do the screens show for `O=C(NN1C(=O)c2ccccc2NC1c1ccc([N+](=O)[O-])o1)c1ccc(Br)cc1` (configuration not stated)?
PfHsp90 yeast 2: -13.0; NLRP3 yeast inh: 12.2; tim10-1 inh: 38.2; tim23-1 inh: 42.9; SKKanGAS inh: 10.2; TIM10 inh: 54.9*; tim10 confirm: 61.0*

How did Cc1ccc(S(=O)(=O)/N=C/c2cc(Br)ccc2O)cc1 do in these assays?
PfHsp90 yeast 2: 4.9; NLRP3 yeast inh: -4.8; tim10-1 inh: 10.4; tim23-1 inh: 35.7; SKKanGAS inh: -6.2; TIM10 inh: 13.3

Results for C=C[C@H]1CN2CC[C@H]1C[C@H]2[C@H](O)c1ccnc2ccc(OC)cc12 ?
PfHsp90 yeast 2: 13.5; NLRP3 yeast inh: 1.9; tim10-1 inh: 1.5; tim23-1 inh: -7.3; SKKanGAS inh: -10.4; TIM10 inh: 0.8

What do the screens show for `CCOC(=O)c1ccc(NC(=O)Nc2ncccc2C)cc1`?
PfHsp90 yeast 2: -3.0; NLRP3 yeast inh: 11.0; tim10-1 inh: -7.4; tim23-1 inh: -8.0; SKKanGAS inh: 11.2; TIM10 inh: -2.3

How did Oc1ccc(-c2cccc(-c3ccc(O)cc3)n2)cc1 do in these assays?
NLRP3 yeast inh: 21.2; tim10-1 inh: 32.5; tim23-1 inh: 39.2; SKKanGAS inh: 4.9; TIM10 inh: 44.4*; tim10 confirm: 31.8*

How did O=C(CNCCC1=CCCCC1)Nc1ccccc1N1CCCCC1 do in these assays?
PfHsp90 yeast 2: 7.7; NLRP3 yeast inh: -12.7; tim10-1 inh: 28.0; tim23-1 inh: 33.4; SKKanGAS inh: 0.8; TIM10 inh: 40.5*; tim10 confirm: 23.6

Results for CC1CCCCC12NC(=O)N(CC(=O)Nc1nccs1)C2=O (configuration not stated) ?
PfHsp90 yeast 2: -7.4; NLRP3 yeast inh: 9.3; tim10-1 inh: 12.2; tim23-1 inh: -1.8; TIM10 inh: -5.6

What do the screens show for `CN1CCC(=NNC(=O)CN(c2ccc([N+](=O)[O-])cc2)S(=O)(=O)c2ccccc2)CC1`?
PfHsp90 yeast 2: 8.2; NLRP3 yeast inh: 19.8; tim10-1 inh: 8.6; tim23-1 inh: 8.4; SKKanGAS inh: 4.3; TIM10 inh: 40.4*; tim10 confirm: 30.8*

What do the screens show for `O=C(CNC(=O)C1CCCCC1)Nc1cc(Cl)cc(Cl)c1`?
PfHsp90 yeast 2: -137.2; NLRP3 yeast inh: 10.9; tim10-1 inh: 14.8; tim23-1 inh: 3.8; SKKanGAS inh: 3.6; TIM10 inh: 40.7*; tim10 confirm: 8.3

How did Cc1ccc(C2CC2c2n[nH]c(=S)n2-c2ccc(Cl)cc2)cc1 (configuration not stated) do in these assays?
PfHsp90 yeast 2: -3.2; NLRP3 yeast inh: 39.5; tim10-1 inh: 27.3; tim23-1 inh: 31.4; SKKanGAS inh: 3.5; TIM10 inh: 50.9*; tim10 confirm: 41.6*

What do the screens show for `Cc1ccc(NC(=S)N/N=C2/CCCCc3ccccc32)cc1`?
PfHsp90 yeast 2: -95.5; NLRP3 yeast inh: 45.2; tim10-1 inh: 27.0; tim23-1 inh: 37.3; SKKanGAS inh: 8.4; TIM10 inh: 45.0*; tim10 confirm: 38.0*

How did c1ccc(CNc2ncnc3ccccc23)cc1 do in these assays?
PfHsp90 yeast 2: 16.3; NLRP3 yeast inh: 11.4; tim10-1 inh: 7.9; tim23-1 inh: -20.9; SKKanGAS inh: -0.8; TIM10 inh: 81.1*!; tim10 confirm: -15.9

Results for COc1ccc(N2C(=O)C3C4c5ccccc5C(C=Nc5ccc(C)cc5C)(c5ccccc54)C3C2=O)cc1 (configuration not stated) ?
PfHsp90 yeast 2: -30.2; NLRP3 yeast inh: 37.9; tim10-1 inh: 34.0; tim23-1 inh: 46.0; SKKanGAS inh: -1.2; TIM10 inh: 53.5*; tim10 confirm: 45.0*

How did Cc1cc(/C=C(\C#N)C(=O)Nc2ccc(F)cc2)c(C)n1-c1ccc(N2CCOCC2)c([N+](=O)[O-])c1 do in these assays?
PfHsp90 yeast 2: -20.1; NLRP3 yeast inh: 24.0; tim10-1 inh: 0.5; tim23-1 inh: 10.0; SKKanGAS inh: 27.1; TIM10 inh: -7.6

What do the screens show for `CC(C)OC(=O)c1cccnc1SCC(=O)N(C)c1ccccc1`?
NLRP3 yeast inh: 12.5; tim10-1 inh: 33.6; tim23-1 inh: 32.8; SKKanGAS inh: -0.2; TIM10 inh: 29.9

Results for CCc1ccc(C(=O)C(C)OC(=O)Cc2n[nH]c(=O)c3ccccc23)cc1 (configuration not stated) ?
PfHsp90 yeast 2: 0.7; NLRP3 yeast inh: 10.5; tim10-1 inh: 17.7; tim23-1 inh: 18.5; SKKanGAS inh: 0.1; TIM10 inh: 16.8

What do the screens show for `O=C(NCc1ccc2c(c1)OCO2)Nc1ccc(F)cc1`?
PfHsp90 yeast 2: 21.0; NLRP3 yeast inh: 26.6; tim10-1 inh: -11.6; tim23-1 inh: -6.5; SKKanGAS inh: inconclusive; TIM10 inh: -3.0
